Data as given in PubChem BioAssay AID1159580 (chemical genetic matrix, 2015).
Hit rate of the full screen: of about 5,500 compounds, about 2,000 (36%) were called active. Roughly 18% stayed inconclusive and do not appear here. No stated cut-off is given here; in the data, active means normalized growth mostly below about 0.91 (no sharp cut-off); inconclusive means no clear call, values can overlap the other calls; inactive means mostly above about 0.92. This is one part of the list.

Assay: chemical genetic growth profiling, strain panel (AID 1159580);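 further: tested at 20 µM; growth read once vehicle control cultures reached saturation at 30 °C; 1 = growth at the plate median or of vehicle wells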
Conditions: growth OD

Measured: normalized growth

C[C@H]1C(=O)O[C@@H]2CCN3CC=C(COC(=O)[C@](C)(O)[C@]1(C)O)[C@H]23
inactive: S. cerevisiae deletion strains, locus YKL068W, stronger effect = lower value 0.992 | S. cerevisiae deletion strains, locus YKL085W, strain MDH1 (second series), stronger effect = lower value 1.04 | S. cerevisiae deletion strains, locus YKL085W, strain MDH1, stronger effect = lower value 1.04 | S. cerevisiae deletion strains, locus YKL160W, strain elf1, stronger effect = lower value 0.991 | S. cerevisiae deletion strains, locus YKL190W, strain CNB1, stronger effect = lower value 1 | S. cerevisiae deletion strains, locus YKR001C, strain vps1, stronger effect = lower value 0.986 | S. cerevisiae deletion strains, locus YKR026C, strain gcn3, stronger effect = lower value 0.986 | S. cerevisiae deletion strains, locus YKR091W, strain srl3, stronger effect = lower value 0.975 | S. cerevisiae deletion strains, locus YLL001W, strain dnm1, stronger effect = lower value 0.976 | S. cerevisiae deletion strains, locus YLL026W, stronger effect = lower value 0.99 | S. cerevisiae deletion strains, locus YLL041C, strain sdh2, stronger effect = lower value 0.993 | S. cerevisiae deletion strains, locus YLR027C, strain aat2, stronger effect = lower value 0.993 | S. cerevisiae deletion strains, locus YLR039C, strain RIC1, stronger effect = lower value 0.989 | S. cerevisiae deletion strains, locus YLR058C, strain SHM2, stronger effect = lower value 0.99 | S. cerevisiae deletion strains, locus YLR102C, strain apc9, stronger effect = lower value 0.988 | S. cerevisiae deletion strains, locus YLR113W, strain HOG1, stronger effect = lower value 1.01 | S. cerevisiae deletion strains, locus YLR221C, strain rsa3, stronger effect = lower value 1.01 | S. cerevisiae deletion strains, locus YLR258W, strain gsy2, stronger effect = lower value 0.992 | S. cerevisiae deletion strains, locus YLR262C, strain YPT6 (second series), stronger effect = lower value 0.976 | S. cerevisiae deletion strains, locus YLR262C, strain YPT6, stronger effect = lower value 1.02 | S. cerevisiae deletion strains, locus YLR268W, strain sec22, stronger effect = lower value 0.988 | S. cerevisiae deletion strains, locus YLR320W, strain mms22, stronger effect = lower value 0.997 | S. cerevisiae deletion strains, locus YLR330W, strain CHS5, stronger effect = lower value 0.992 | S. cerevisiae deletion strains, locus YLR342W, strain FKS1 (second series), stronger effect = lower value 0.976 | S. cerevisiae deletion strains, locus YLR342W, strain FKS1, stronger effect = lower value 0.997 | S. cerevisiae deletion strains, locus YLR357W, strain rsc2, stronger effect = lower value 0.979 | S. cerevisiae deletion strains, locus YLR370C, strain arc18, stronger effect = lower value 0.986 | S. cerevisiae deletion strains, locus YLR371W, strain rom2, stronger effect = lower value 0.984 | S. cerevisiae deletion strains, locus YLR384C, strain iki3, stronger effect = lower value 0.987 | S. cerevisiae deletion strains, locus YLR418C, strain cdc73, stronger effect = lower value 0.985 | S. cerevisiae deletion strains, locus YML016C, strain PPZ1, stronger effect = lower value 0.987 | S. cerevisiae deletion strains, locus YML032C, strain rad52, stronger effect = lower value 0.993 | S. cerevisiae deletion strains, locus YML120C, strain ndi1, stronger effect = lower value 0.988 | S. cerevisiae deletion strains, locus YML124C, strain tub3, stronger effect = lower value 0.987 | S. cerevisiae deletion strains, locus YMR058W, strain fet3, stronger effect = lower value 0.997 | S. cerevisiae deletion strains, locus YMR078C, strain ctf18, stronger effect = lower value 0.983 | S. cerevisiae deletion strains, locus YMR125W, strain sto1, stronger effect = lower value 0.987 | S. cerevisiae deletion strains, locus YMR129W, stronger effect = lower value 0.998 | S. cerevisiae deletion strains, locus YMR205C, strain PFK2, stronger effect = lower value 0.986 | S. cerevisiae deletion strains, locus YMR223W, strain ubp8, stronger effect = lower value 0.991 | S. cerevisiae deletion strains, locus YMR231W, strain pep5, stronger effect = lower value 0.998 | S. cerevisiae deletion strains, locus YMR263W, strain SAP30, stronger effect = lower value 1 | S. cerevisiae deletion strains, locus YMR307W, strain GAS1, stronger effect = lower value 0.983 | S. cerevisiae deletion strains, locus YNL067W, strain RPL9B, stronger effect = lower value 1.02 | S. cerevisiae deletion strains, locus YNL071W, strain lat1, stronger effect = lower value 0.991 | S. cerevisiae deletion strains, locus YNL128W, strain TEP1, stronger effect = lower value 0.98 | S. cerevisiae deletion strains, locus YNL153C, strain GIM3, stronger effect = lower value 1.02 | S. cerevisiae deletion strains, locus YNL183C, strain NPR1, stronger effect = lower value 0.969 | S. cerevisiae deletion strains, locus YNL209W, strain ssb2, stronger effect = lower value 0.994 | S. cerevisiae deletion strains, locus YNL233W, strain BNI4, stronger effect = lower value 0.995 | S. cerevisiae deletion strains, locus YNL248C, strain rpa49, stronger effect = lower value 0.995 | S. cerevisiae deletion strains, locus YNL250W, strain rad50, stronger effect = lower value 0.978 | S. cerevisiae deletion strains, locus YNL271C, strain bni1, stronger effect = lower value 0.985 | S. cerevisiae deletion strains, locus YNL298W, strain CLA4, stronger effect = lower value 0.987 | S. cerevisiae deletion strains, locus YNL307C, strain MCK1, stronger effect = lower value 0.991 | S. cerevisiae deletion strains, locus YNL322C, strain KRE1 (second series), stronger effect = lower value 0.982 | S. cerevisiae deletion strains, locus YNL322C, strain KRE1, stronger effect = lower value 0.993 | S. cerevisiae deletion strains, locus YNR049C, strain mso1, stronger effect = lower value 0.989 | S. cerevisiae deletion strains, locus YNR052C, strain pop2, stronger effect = lower value 0.987 | S. cerevisiae deletion strains, locus YOL006C, strain TOP1, stronger effect = lower value 1.03 | S. cerevisiae deletion strains, locus YOL012C, strain htz1 0.746 | S. cerevisiae deletion strains, locus YOL147C, strain pex11, stronger effect = lower value 0.997 | S. cerevisiae deletion strains, locus YOR001W, strain rrp6, stronger effect = lower value 0.995 | S. cerevisiae deletion strains, locus YOR061W, strain CKA2, stronger effect = lower value 0.989 | S. cerevisiae deletion strains, locus YOR069W, strain VPS5, stronger effect = lower value 0.984 | S. cerevisiae deletion strains, locus YOR070C, strain gyp1, stronger effect = lower value 0.994 | S. cerevisiae deletion strains, locus YOR080W, strain dia2, stronger effect = lower value 0.994 | S. cerevisiae deletion strains, locus YOR083W, strain WHI5, stronger effect = lower value 1 | S. cerevisiae deletion strains, locus YOR106W, strain vam3, stronger effect = lower value 0.998 | S. cerevisiae deletion strains, locus YOR136W, strain idh2, stronger effect = lower value 0.99 | S. cerevisiae deletion strains, locus YOR144C, strain elg1, stronger effect = lower value 0.988 | S. cerevisiae deletion strains, locus YOR184W, strain ser1, stronger effect = lower value 1.02 | S. cerevisiae deletion strains, locus YOR231W, strain MKK1, stronger effect = lower value 0.98 | S. cerevisiae deletion strains, locus YOR265W, strain rbl2, stronger effect = lower value 0.996 | S. cerevisiae deletion strains, locus YOR270C, strain vph1, stronger effect = lower value 0.967 | S. cerevisiae deletion strains, locus YOR290C, strain snf2, stronger effect = lower value 0.998 | S. cerevisiae deletion strains, locus YOR316C, strain cot1, stronger effect = lower value 0.978 | S. cerevisiae deletion strains, locus YPL051W, strain arl3, stronger effect = lower value 0.992 | S. cerevisiae deletion strains, locus YPL055C, strain LGE1, stronger effect = lower value 1.06 | S. cerevisiae deletion strains, locus YPL078C, strain atp4, stronger effect = lower value 0.993 | S. cerevisiae deletion strains, locus YPL106C, strain sse1, stronger effect = lower value 0.98 | S. cerevisiae deletion strains, locus YPL240C, strain hsp82, stronger effect = lower value 0.986 | S. cerevisiae deletion strains, locus YPL256C, strain CLN2, stronger effect = lower value 0.992 | S. cerevisiae deletion strains, locus YPR119W, strain clb2, stronger effect = lower value 0.991 | S. cerevisiae deletion strains, locus YPR141C, strain kar3, stronger effect = lower value 0.98 | S. cerevisiae deletion strains, locus YPR163C, strain tif3, stronger effect = lower value 0.986 | S. cerevisiae deletion strains, locus YPR167C, strain met16, stronger effect = lower value 0.989 | S. cerevisiae deletion strains, strain wtn01, stronger effect = lower value 0.987 | S. cerevisiae strains, strain wild type, stronger effect = lower value 0.995
